Sampled rows, rich in hits. Any-hit rate of the full collection: about 2.4%.
ATXN2 expr inh: reduces ATXN2 reporter expression in HEK-293 cells; Potency, µM (highest dose often 57 µM), without a hit: top-dose activity change, negative = inhibition, usual class: inhibitors; HEK-293 ATXN2-luciferase reporter, luminescence, 24 h; actives 0.72% (n = 360,000); note: potency is the fitted concentration of half-maximal effect; % is set by controls: 0 for no effect and ±100 for the full control effect; nearly all actives have a fitted effect of over 55% in size
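qHTS (up to 57 uM final) was run with 24 h compound exposure of reporter cells at 37 °C. Each well was multiplexed: SteadyGlo luminescence measured ATXN2-luciferase expression after a fluorogenic Gly-Phe-AFC viability readout (25 uM final).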
TGFb SMAD3 inh: TGF-b pathway inhibition | Potency, µM (doses to about 46.1 µM), for inactives: top-dose activity, negative = inhibition, actives largely listed as inhibitors | HepG2 CAGA-GFP TGF-b/SMAD3 reporter, GFP fluorescence, 18 h; TGF-beta stimulated, 500 pg/mL final | AID 588855 | actives 1.2% (n = 410,000); note: potency is the fitted concentration of half-maximal effect; % is set by controls: 0 for no effect and ±100 for the full control effect; nearly all actives have a fitted effect of over 65% in size
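Read-out: total well GFP (ex488/em500-530) summed from mean per-cell fluorescence. Cells: HEPG2 CAGA-GFP, 1% FBS DMEM, 18 h at 37 degrees C with 500 pg/mL final TGF-beta. Unstimulated wells served as the full-inhibition control; stimulated DMSO wells = 0%.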
HepG2 tox-1: counter-screen for TGF-b inhibitors: cytotoxicity in HepG2 cells; Potency, µM (doses to about 46.1 µM), without a hit: at the top dose activity change, negative = cytotoxicity, actives largely listed as cytotoxic; AID 588856; actives 0.76% (n = 410,000); HepG2 CAGA-GFP viability, ATP luminescence, 18 h; note: potency is the fitted concentration of half-maximal effect
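CellTiter-Glo luminescence gave cytotoxicity after 18 hours at 37 degrees C. The cells were HepG2 CAGA-GFP in 1% FBS DMEM, stimulated with 500 pg/mL TGF-beta after compound addition. %Activity was normalised to no-cell wells (complete cell-killing) and DMSO (no toxicity), and curves were fitted and classified.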
ATXN viability: cell viability loss in ATXN counter-screen; S2 cells (HEK-293 line with an ATXN2-luciferase reporter) viability, CellTiter-Fluor protease fluorescence, 24 h; actives 0.49% (n = 400,000); Potency, µM (top dose mostly 56.7 µM), actives largely listed as cytotoxic; note: potency is the fitted concentration of half-maximal effect; nearly all actives have a fitted effect of over 40% in size
Apoferritin bind: candidate novel general anesthetic via apoferritin binding; P02791; apoferritin/1-aminoanthracene competitive binding, fluorescence; Potency, µM (titrated, usually from 77.5 µM), inactives show at the top dose activity change, negative = displacement, usual class: inhibitors; actives 0.074% (n = 350,000); note: potency is the fitted concentration of half-maximal effect; % is set by controls: 0 for no effect and ±100 for the full control effect; nearly all actives have a fitted effect of over 20% in size
Target sequence (P02791 2-175 limits assumed): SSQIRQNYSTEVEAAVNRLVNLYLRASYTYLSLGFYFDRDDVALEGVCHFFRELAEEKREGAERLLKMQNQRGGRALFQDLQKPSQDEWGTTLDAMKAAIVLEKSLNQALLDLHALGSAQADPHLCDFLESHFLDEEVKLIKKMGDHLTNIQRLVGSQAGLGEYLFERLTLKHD
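In PBS, apoferritin at 10 uM is loaded with 1-AMA from a 50% saturated solution. After 10 min of compound exposure at ambient temperature, reduced 535 nm fluorescence indicates probe displacement.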
TGFb CAGA inh: confirmation of TGF-b signaling inhibitors in HepG2 reporter cells; shares compounds with TGFb SMAD3 inh; HepG2 CAGA-GFP TGF-b reporter, GFP fluorescence, 18 h; cells stimulated with TGF-beta, 500 pg/mL; Potency, µM (doses to about 46.1 µM), for the others: at the top dose activity, negative = inhibition, usual class: inhibitors; actives 63% (n = 1,600); note: potency is the fitted concentration of half-maximal effect; % is set by controls: 0 for no effect and ±100 for the full control effect; nearly all actives have a fitted effect of over 65% in size
HepG2 tox-2: HepG2 cytotoxicity, TGF-b inhibitor counterscreen; shares compounds with TGFb SMAD3 inh; HepG2 CAGA-GFP viability, ATP luminescence, 18 h; cells stimulated with TGF-beta, 500 pg/mL; Potency, µM (series often up to 46.1 µM), for the others: top-dose activity, negative = cytotoxicity, usual class: inhibitors; actives 27% (n = 1,600); AID 720535; note: potency is the fitted concentration of half-maximal effect; % is set by controls: 0 for no effect and ±100 for the full control effect; nearly all actives have a fitted effect of over 70% in size
CCL64 TGFb inh: TGF-b inhibition, CCL64 orthogonal assay. shares compounds with TGFb SMAD3 inh. CCL64 CAGA-GFP reporter, TGF-b stimulated, GFP fluorescence, 18 h. Potency, µM (titrated, usually from 46.1 µM), for the others: at the highest dose activity, negative = inhibition, usual class: inhibitors. actives 41% (n = 1,600); note: potency is the fitted concentration of half-maximal effect; nearly all actives have a fitted effect of over 65% in size
TGFb COP inh: blocks TGF-b signaling in HepG2 COP reporter; shares compounds with TGFb SMAD3 inh; HepG2 COP-GFP TGF-b reporter, GFP fluorescence, 18 h; cells stimulated by added recombinant TGF-beta; Potency, µM (series often up to 46.1 µM), for the others: top-dose activity, negative = inhibition, actives largely listed as inhibitors; actives 3% (n = 1,600); AID 720537; note: potency is the fitted concentration of half-maximal effect; nearly all actives have a fitted effect of over 70% in size
SKNSH spheroid: SK-N-SH 3D spheroid viability loss | SK-N-SH 3D spheroid viability, PI/Hoechst imaging, 72 h | actives 70% (n = 65) | Potency, µM (titrated, usually from 30.7 µM), hits mostly inhibitors | shares compounds with ATXN2 expr inh
SJGBM2 3D viab: SJ-GBM2 spheroid viability loss, orthogonal 3D screen; shares compounds with ATXN2 expr inh; Potency, µM (highest dose often 30.7 µM), hits mostly inhibitors; SJ-GBM2 3D spheroid viability, PI/Hoechst imaging, 72 h; actives 80% (n = 65)
Daoy 3D tox: Daoy 3D spheroid viability loss. shares compounds with ATXN2 expr inh. Daoy 3D spheroid viability, PI/Hoechst imaging, 72 h. Potency, µM (series often up to 30.7 µM), actives largely listed as inhibitors. actives 50% (n = 65). AID 1347137
TC32 3D caspase: TC32 spheroid caspase-3/7 activation, orthogonal screen; shares compounds with ATXN2 expr inh; TC32 3D spheroids, caspase-3/7 fluorescence imaging, 24 h; Potency, µM (top dose mostly 30.7 µM), actives largely listed as inhibitors; actives 30% (n = 65)
TC32 spheroid: TC32 3D spheroid viability loss; shares compounds with ATXN2 expr inh; TC32 3D spheroid viability, PI/Hoechst imaging, 72 h; Potency, µM (doses to about 30.7 µM), actives largely listed as inhibitors; actives 60% (n = 65); AID 1347139
MG63 3D tox: MG-63 (6-TG R) 3D spheroid viability loss; shares compounds with ATXN2 expr inh; MG-63 (6-TG R) 3D spheroid viability, PI/Hoechst imaging, 72 h; Potency, µM (top dose mostly 30.7 µM), most hits filed as inhibitors; actives 50% (n = 65); AID 1347140
RD 3D tox: reduced viability of RD 3D spheroids, orthogonal test; shares compounds with ATXN2 expr inh; RD rhabdomyosarcoma 3D spheroid viability, PI/Hoechst imaging, 72 h; Potency, µM (top dose mostly 30.7 µM), actives largely listed as inhibitors; actives 50% (n = 65); AID 1347141
Active calls of the source: *; i = inactive; ? = inconclusive; . = no result shown; [ ] = remark or other dose. Calls come from the whole dose curve; as a rule, active = well fitted curve in the direction sought with a large enough effect; inconclusive = small, poorly fitted or top-dose-only effect, or another doubt; inactive = no such curve, though single readings can be large; an effect the other way counts as inactive or inconclusive.

SMILES | ATXN2 expr inh | TGFb SMAD3 inh | HepG2 tox-1 | ATXN viability | Apoferritin bind | SKNSH spheroid | SJGBM2 3D viab | Daoy 3D tox | TC32 3D caspase | TC32 spheroid | MG63 3D tox | RD 3D tox | others
CC(=O)O[C@H]1C(=O)[C@@]2(C)[C@H]([C@H](OC(=O)c3ccccc3)[C@]3(O)C[C@H](OC(=O)[C@H](O)[C@@H](NC(=O)c4ccccc4)c4ccccc4)C(C)=C1C3(C)C)[C@]1(OC(C)=O)CO[C@@H]1C[C@@H]2O | -24.2% | -19.7% | -39.5% | ? | . | 0.144µM* | 0.0102µM* | 0.144µM* | ? | 0.0144µM* | ? | 0.0574µM*
COc1cccc2c1C(=O)c1c(O)c3c(c(O)c1C2=O)C[C@@](O)(C(=O)CO)C[C@@H]3O[C@H]1C[C@H](N)[C@H](O)[C@H](C)O1 | 0.316µM* | 3.55µM* | 4.6% | 3.98µM* | ? | 0.181µM* | 0.287µM* | 2.88µM* | 1.02µM* | 0.323µM* | 4.06µM* | 2.56µM* | TGFb CAGA inh=0.164µM*;HepG2 tox-2=0.517µM*;CCL64 TGFb inh=1.3µM*;TGFb COP inh=-0.6%
CC(C)c1ccc(NC(=O)C2CCN(S(=O)(=O)c3ccc(Br)s3)CC2)cc1 | -9.1% | -9.0% | -18.1% | i | -12.2% | . | . | . | . | . | . | .
COC(=O)C1=CO[C@@H](O)[C@@H]2C(CO)=CC[C@@H]12 | -9.8% | . | . | . | . | . | . | . | . | . | . | .
COC(=O)Nc1nc2ccc(C(=O)c3ccc(F)cc3)cc2[nH]1 | -9.8% | . | . | . | 0.0% | 1.02µM* | 0.909µM* | ? | ? | 2.04µM* | ? | ?
CCOc1cc(N2CCC(O)CC2)ccc1Nc1ncc2c(n1)N(C)c1ccccc1C(=O)N2C | 64.0% | . | . | . | . | ? | i | i | i | i | i | ?
COC(=O)c1cc(C(=O)OC)n(Cc2ccc(F)cc2)c1C | 9.5% | 7.9% | -4.9% | i | -10.1% | . | . | . | . | . | . | .
COc1cc(C(C)=O)ccc1OCCCN1CCC(c2noc3cc(F)ccc23)CC1 | 6.8% | . | . | i | . | ? | 4.06µM* | 16.2µM* | i | i | 12.8µM* | 14.4µM*
CC(C)(C)NC(=O)[C@H]1CN(Cc2cccnc2)CCN1C[C@@H](O)C[C@@H](Cc1ccccc1)C(=O)N[C@H]1c2ccccc2C[C@H]1O | ? | . | . | . | -20.4% | i | i | i | i | i | i | i
O=C1C(Cl)=C(NCCN2CCOCC2)C(=O)c2ncccc21 | 9.68µM* | . | . | . | 2.9% | 3.23µM* | 4.56µM* | 6.44µM* | i | 11.4µM* | 5.11µM* | 11.4µM*
CC[C@@H]1C=C(C)C[C@H](C)C[C@H](OC)[C@H]2O[C@@](O)(C(=O)C(=O)N3CCCC[C@@H]3C(=O)O[C@H](C(C)=C[C@@H]3CC[C@H](Cl)[C@H](OC)C3)[C@H](C)[C@@H](O)CC1=O)[C@H](C)C[C@H]2OC | ? | . | . | . | . | 16.2µM* | 2.28µM* | 1.44µM* | i | 20.4µM* | 3.62µM* | ?
C1CCC(C(C[C@@H]2CCCCN2)C2CCCCC2)CC1 | . | . | . | ? | 1.6%[29.3 µM] | . | . | . | . | . | . | .
COc1ccc(Cl)cc1N1C(=O)[C@@H]2C[C@H]1CN2Cc1nc2ccccc2nc1C | . | . | . | i | . | . | . | . | . | . | . | .
C[C@]1(c2nc3c(C(N)=O)cccc3[nH]2)CCCN1 | 12.0% | . | . | . | . | 4.56µM* | 4.06µM* | ? | i | ? | ? | i
Cc1ccc(NC(=O)CN(C)C(=O)Cc2coc3cc(C)c(C)cc23)cc1 | 5.2% | 1.9% | -0.3% | i | . | . | . | . | . | . | . | .

High-throughput results: PubChem BioAssay, National Center for Advancing Translational Sciences (NCATS)
